What follows are compounds tested on Sam68 (KHDRBS1) (assay: compounds binding KHDRBS1 protein – biochemical, small-molecule microarray, 635 nm fluorescence, primary screen (AID 1125;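 note: score merges 667 nm channel intensity with signal to noise over triplicate slides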)). Settings: higher = more signal.
`CC1CC/C=C\[C@H]2OC34C=CCN(C(C)(C)C)C(=O)[C@H]3N(CCCCCCO)C(=O)[C@@H]4C2C(=O)O1` (stereo not given in full) showed a composite z-score of -0.281.
`C[C@@]1([C@@H](NC(=O)c2ccccc2)c2ccc(-c3ccccc3)cc2)C[C@H]1C1CCCCC1` gave a composite z-score of -1.66.
With `COCCCNC(=O)[C@@]1(Cc2ccccc2N=[N+]=[N-])N=C(c2ccc(OCCCO)cc2)O[C@H]1c1ccccc1N=[N+]=[N-]` the composite z-score was 1.29.
With `CCN(CC)c1ccc(N2CC=CC34O[C@@H]5/C=C\CCCOC(=O)C5[C@H]3C(=O)N(CCO)[C@@H]4C2=O)cc1` (stereo not given in full) the composite z-score was -0.526.
Work on `CC(C)(C)OC(=O)CC[C@]12N=C(c3ccc(OCCCO)cc3)O[C@H]1c1ccccc1N(CCS(=O)(=O)c1ccccc1)C2=O` yielded a composite z-score of 1.3.
`CN1C(=O)C2C=CC(C(O)c3cccs3)N(Nc3ccccc3)C2C1=O` (stereo not given) showed a composite z-score of 0.186.
`O=C1O[C@H](c2ccccc2)[C@H](c2ccccc2)N2[C@H]1[C@@H](C(=O)O)[C@]1(C(=O)Nc3ccc(C#CC4=CCCCC4)cc31)[C@H]2c1ccccc1OCCO` was tested, and the composite z-score was 1.31.
`COc1cc(OC)c(C(O)C2C=CC3C(=O)NC(=O)C3N2Nc2ccc(Cl)cc2Cl)cc1Br` (stereo not given) was tested, and the composite z-score was 1.22.
Compound `C=CC[C@]1(C(=O)NCCCOC)N=C(c2ccc(OCCCO)cc2)O[C@H]1c1ccccc1N=[N+]=[N-]` has a composite z-score of 1.31.
`Cc1ccc(S[C@]2(C(=O)NCCN3CCOCC3)CC(=O)N(Cc3ccccc3Cl)[C@@H]2c2ccc(CO)cc2)cc1` was tested, and the composite z-score was -0.541.
For `Cc1ccc(S[C@]2(C(=O)NCC(C)C)CC(=O)N(Cc3cc(C(F)(F)F)cc(C(F)(F)F)c3)[C@@H]2c2ccc(CO)cc2I)cc1`, the composite z-score was -0.47.
For `CC(C)[C@@H](CO)NC(=O)[C@H]1[C@@H](c2ccccc2)N(c2ccccc2)O[C@@H]1C`, the composite z-score was -0.238.
For `C=CCOC(=O)[C@@H]1[C@H]2C(=O)O[C@H](c3ccccc3)[C@H](c3ccccc3)N2[C@H](c2ccc(OCCOC(=O)[C@@H]3C[C@@H]4C(=O)N[C@@H](CCCCN(C)C)C(=O)N4[C@@H]3c3ccc(O)cc3)cc2)[C@@]12C(=O)Nc1ccc(I)cc12`, the composite z-score was 1.29.
In the case of `COCCOC(=O)N1C(=O)[C@@]2(c3cc(C#CC4=CCCCC4)ccc31)[C@H](C(=O)Nc1nc3ccccc3s1)[C@H]1C(=O)O[C@H](c3ccccc3)[C@H](c3ccccc3)N1[C@@H]2c1ccccc1OCCO`, the composite z-score is reported as 1.13.
With `CC(C)N1C(=O)[C@@]2(Cc3ccccc31)c1ccccc1C(=O)N(C1CCCCC1)[C@H]2c1ccc(CO)cc1` the composite z-score was 0.819.
In the case of `O=C1O[C@H](c2ccccc2)[C@H](c2ccccc2)N2[C@H]1[C@@H](C(=O)O)[C@]1(C(=O)Nc3ccc(C#CCCO)cc31)[C@H]2c1ccc(O)cc1`, the composite z-score is reported as 0.0673.
Work on `C=CC[C@@]1(C(=O)NCc2ccccc2)N=C(c2ccc(OCCCO)cc2)O[C@@H]1c1ccccc1N=[N+]=[N-]` yielded a composite z-score of 1.3.
`COc1ccc(CCN2C(=O)[C@@]3(c4ccc([N+](=O)[O-])cc4)CC(=O)N(C4CCCCC4)[C@@H]3c3ccc(CO)cc32)cc1` showed a composite z-score of 0.38.
In the case of `C=CCOC(=O)[C@@H]1[C@H]2C(=O)O[C@H](c3ccccc3)[C@H](c3ccccc3)N2[C@H](c2ccc(OCCOC(=O)[C@@H]3C[C@@H]4C(=O)N[C@@H](CCCC[N+](C)(C)C)C(=O)N4[C@@H]3c3cccc(OCCO)c3)cc2)[C@@]12C(=O)Nc1ccc(I)cc12`, the composite z-score is reported as 1.29.
`O=C1[C@H]2C=C(Br)[C@H](C[C@@H]2OCCCCO)[C@@]12CO2` gave a composite z-score of -0.264.
`O=C(NCc1ccccc1)[C@@]1(Cc2ccccc2)N=C(c2ccc(OCCCO)cc2)O[C@H]1c1ccccc1` gave a composite z-score of 1.31.
In the case of `CCc1oc(CC[C@@H](CO)NC(=O)NCCn2cc(C3(O)CCCCC3)nn2)c(C(=O)OC)c1C(=O)OC`, the composite z-score is reported as 1.18.
Work on `C=C(/C(=C/C[C@@H](OC(C)=O)c1ccc(OCCO)cc1)c1cnc2ccccc2c1)C(C)C` yielded a composite z-score of 0.713.
For `COC(=O)[C@@]1(Cc2ccc(F)cc2)[C@H]2c3cc(C(=O)N(C)C)n(Cc4ccc(S(C)(=O)=O)cc4)c3C[C@H]2CN1C(=O)c1ccccc1`, the composite z-score was -0.181.
Work on `O=C(NCc1ccc(F)cc1)[C@H]1C[C@H]2C(=O)N[C@@H](Cc3ccccc3)C(=O)N2[C@H]1c1ccc(O)cc1` yielded a composite z-score of -0.109.
For `C=CC[C@@]1(C(=O)N(C)C)N=C(c2ccc(OCCCO)cc2)O[C@@H]1c1ccccc1N=[N+]=[N-]`, the composite z-score was 1.3.
For `C=C(COC)/C(=C/C[C@@H](OC(C)=O)c1ccc(OCCO)cc1)c1cc(C(=O)OC)ccc1OC`, the composite z-score was 1.27.
`Cc1ccc(C(C)CC(O)C2C=CC3C(=O)N(C)C(=O)C3N2NC(=O)OC(C)(C)C)o1` (stereo not given) was tested, and the composite z-score was 1.21.
For `CC(C)C[C@@H]1NC(=O)[C@H]2C[C@@H](C(=O)NCCCCCCN(C)C)[C@@H](c3ccc(O)cc3)N2C1=O`, the composite z-score was 1.32.
With `CN(C)CCCCCCNC(=O)[C@@H]1C[C@@H]2C(=O)N[C@@H](CCCCN)C(=O)N2[C@@H]1c1cccc(OCCO)c1` the composite z-score was 1.32.
Compound `[N-]=[N+]=NCc1ccccc1[C@H]1OC(c2ccc(OCCCO)cc2)=N[C@@]1(Cc1ccccc1)C(=O)NCc1ccccc1` has a composite z-score of 1.26.
Work on `CCOC(=O)C[C@H]1[C@H](OC(=O)c2cc3ccccc3oc2=O)[C@@H](NC(=O)C2CCCCC2)c2cc(OCCCO)ccc2N1C(=O)c1ccccc1` yielded a composite z-score of 1.04.
`[N-]=[N+]=NCc1ccccc1C[C@]1(C(=O)NCC(O)CO)N=C(c2ccc(OCCCO)cc2)O[C@H]1c1ccccc1` (stereo not given in full) was tested, and the composite z-score was -0.236.
In the case of `CO[C@H]1O[C@H](CO)[C@@H](OC(=O)Nc2ccc(Br)cc2)[C@H](OC(=O)c2cc3ccccc3[nH]2)[C@H]1OC(=O)c1cc2ccccc2[nH]1`, the composite z-score is reported as 1.33.
Compound `CC(CO)N1C(=O)[C@@H]2C3C(=O)OCCC/C=C\[C@H]3OC23C=CCN(c2ccc4ccccc4c2)C(=O)[C@@H]13` (stereo not given in full) has a composite z-score of -0.704.

Source: PubChem BioAssay
